The values below come from PubChem BioAssay AID504386 (National Center for Advancing Translational Sciences (NCATS), 2011).

Records with an inconclusive call do not appear. Active and inactive are the calls of the source. Calls follow the shape of the dose curve; as a rule, active = well fitted curve in the direction sought with a large enough effect; inconclusive = small, poorly fitted or top-dose-only effect, or another doubt; inactive = no such curve, though single readings can be large or run the other way.

For the test, the target named is Runt-related transcription factor 1 (Homo sapiens) + Core-binding factor subunit beta (Homo sapiens) (UniProt Q01196+Q13951). Briefly: qHTS Assay for Compounds Blocking the Interaction Between CBF-beta and RUNX1 for the Treatment of Acute Myeloid Leukemia: SAR for Probe. Conditions: AlphaScreen CBFb-His/RUNX1-biotin binding, biochemical. The text has this: NIH Chemical Genomics Center [NCGC] NIH Molecular Libraries Probe Production centers Network [MLPCN] MLPCN Grant: X01MH083259-01 Assay Submitter (PI): Paul Liu NCGC Assay Overview: Core Binding Factor (CBF) abnormalities are associated with 20-25% of all acute myeloid leukemias (AML), of which 5-10% are further sub classified as acute myelomonocytic leukemia with eosinophilia, also known as M4Eo in the FAB classification scheme. This subtype of leukemia is usually associated with chromosome 16 inversion (p13:q22). Chromosome 16 inversion results in formation of the fusion oncogene CBFB-MYH11, which encodes the fusion protein CBF-beta-SMMHC. […] It has been hypothesized that the interference of CBF-beta and RUNX1 binding could have therapeutic implications for patients with CBF mediated leukemias. […]
NCGC Assay Protocol Summary: Step, Parameter, Description (1) Reagent, 3 uL CBFb-His/RUNX1-biotin mix incubated together for 20 minutes at room temperature (30 nM each) (2) Compound or control, 23 nL compound stock solution (3) Incubation, 15 minutes at Room temperature (4) Reagent, 1 uL 50 ng each of beads (Nickel beads and streptavidin beads) (5) Incubation, 90 minutes at Room temperature (6) Detection, […], Envision reader in AlphaScreenTM mode Keywords: MLSMR, MLPCN, NIH Roadmap, qHTS, NCGC, Core binding factor, CBF, CBF-beta, Acute myeloid leukemia
On the technique in general: qHTS replaces the single test concentration by a dilution series.

Sequence of Runt-related transcription factor 1 (Homo sapiens) + Core-binding factor subunit beta (Homo sapiens) (Q01196 whole entry, looked up): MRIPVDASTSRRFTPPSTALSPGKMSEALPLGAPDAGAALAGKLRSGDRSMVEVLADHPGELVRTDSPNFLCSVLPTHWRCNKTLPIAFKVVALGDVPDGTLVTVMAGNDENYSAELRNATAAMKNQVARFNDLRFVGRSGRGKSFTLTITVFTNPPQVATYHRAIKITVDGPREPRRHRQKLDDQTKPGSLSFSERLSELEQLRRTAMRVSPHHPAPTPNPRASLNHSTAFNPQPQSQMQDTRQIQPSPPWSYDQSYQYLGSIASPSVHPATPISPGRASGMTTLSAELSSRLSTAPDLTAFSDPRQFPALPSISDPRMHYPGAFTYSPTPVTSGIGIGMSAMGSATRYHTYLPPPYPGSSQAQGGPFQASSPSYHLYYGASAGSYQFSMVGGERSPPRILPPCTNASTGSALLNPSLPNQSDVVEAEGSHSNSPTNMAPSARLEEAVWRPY
Sequence of Runt-related transcription factor 1 (Homo sapiens) + Core-binding factor subunit beta (Homo sapiens) (Q13951 whole entry, looked up): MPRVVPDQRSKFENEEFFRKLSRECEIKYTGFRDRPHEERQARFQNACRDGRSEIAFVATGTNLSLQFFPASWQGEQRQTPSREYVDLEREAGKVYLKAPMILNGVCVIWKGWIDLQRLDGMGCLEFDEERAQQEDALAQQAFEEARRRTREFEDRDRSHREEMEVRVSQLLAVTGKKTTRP

Regarding `CCN(CC)CCN1C(=O)CN=C(c2ccccn2)c2cc(Cl)ccc21`, the Potency was 21.7 µM (active).

For `CN1C(=O)CN=C(c2ccc[nH]2)c2cc(Cl)ccc21` (tested in a mixture with another compound), the Potency is 109 µM (active).
